Test results reported in PubChem BioAssay (Tox21).
Where “and” joins values, the source holds several entries; their conditions need not be identical. Equal values may be shown once. Results filed as inconclusive are left out. Calls of active or inactive are those of the source. Unless noted, the call rests on the fitted dose curve.

Legend:
[1] = molecular target: Aryl hydrocarbon receptor (Homo sapiens) (UniProt P35869); experiment: qHTS assay to identify small molecule that activate the aryl hydrocarbon receptor (AhR) signaling pathway (AID 743085; active means well fitted curve in the direction sought with a large enough effect in the repeat runs; an effect the other way counts as inactive or inconclusive;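 further: HG2L7.5c1 human HepG2 liver cells with stably integrated DRE-driven firefly reporter; nearly all actives have a fitted effect of over 15% in size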)
Outline: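 Stably transfected human liver carcinoma cells (HG2L7.5c1; 20 DRE-firefly luciferase) were incubated 5 h, dosed, and kept 24 h at 37C. Agonism was scored from increased luciferase luminescence.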

[2] = qHTS assay to identify small molecule antagonists of the retinoic acid receptor (RAR) signaling pathway (AID 1159552; active means well fitted curve in the direction sought with a large enough effect in the repeat runs; an effect the other way counts as inactive or inconclusive; further: nearly all actives have a fitted effect of over 50% in size; further: potency means the concentration at half of the fitted maximal effect)
Outline: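 Test chemicals and DMSO controls were pin-transferred onto C3RL4 cells a day after seeding; retinol (1 uM final) followed at once. Luminescent reporter output was quantified after 6 hr of co-incubation and 30 min with detection reagent.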

[3] = qHTS assay to identify small molecule agonists of the estrogen related receptor (ERR) signaling pathway from Tox21 library (AID 1224849); details: ERR reporter cell line, ONE-Glo luciferase, 18 h; at 92.4 µM (top of the series) unless noted; further: nearly all actives have a fitted effect of over 15% in size
Outline: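 Luminescence readout (ONE-Glo, 30 min RT) after 18 h compound exposure at 37 C of NTP-supplied ERR reporter cells; cells were plated 6 h before compound addition by pin tool.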

[4] = A CellTox Green Cytotoxicity Assay to monitor cytotoxicity in HepG2 cells - 0 hour (AID 1224882; active means well fitted curve in the direction sought with a large enough effect in the repeat runs; an effect the other way counts as inactive or inconclusive; further: nearly all actives have a fitted effect of over 35% in size; further: potency means the concentration at half of the fitted maximal effect)
Outline: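 HepG2, 600 cells/well premixed w/ CellTox Green; 5 h settle, 37 C/5% CO2; pintool cpd add (DMSO); 37 C, 40 h; fluorescence read at 0, 8, 16, 24, 32, 40 h.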

[5] = qHTS assay to identify small molecule HDAC inhibitors (AID 1259364; active means well fitted curve in the direction sought with a large enough effect in the repeat runs; an effect the other way counts as inactive or inconclusive;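 further: wild-type HCT-116 cells with endogenous class I/II HDAC activity; top concentration of the series differs between compounds; nearly all actives have a fitted effect of over 45% in size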)
Outline: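 HCT-116 (wild type), 1,500 cells/well, overnight; compound 2 hr 37C 5% CO2; HDAC-Glo I/II reagent 30 min RT; luminescence readout.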

[6] = qHTS assay to identify small molecule agonists of the sonic hedgehog signaling (Shh) pathway (AID 1259368);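 further: NIH/3T3-derived 3T3Gli1-Luc cells carrying a stable Gli1-driven firefly luciferase reporter; nearly all actives have a fitted effect of over 15% in size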
Outline: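 Read-out: firefly luciferase luminescence from a Gli1 response element reporter stably integrated in NIH/3T3-derived 3T3Gli1-Luc cells, measured 30 min at room temperature after reagent addition. Compound exposure lasted 24 hr at 37 C, 5% CO2.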

[7] = Caspase-3/7 induction in CHO-K1 cells by small molecules, qHTS assay (AID 1346980; active means well fitted curve in the direction sought with a large enough effect in the repeat runs; an effect the other way counts as inactive or inconclusive; further: nearly all actives have a fitted effect of over 15% in size)
Outline: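 Wild-type cells were seeded at 1,500 per well and settled 5 hr at 37 C, 5% CO2, then exposed to DMSO-dissolved compounds for 17 hr. Caspase-Glo 3/7 reagent was added, and luminescence was read after 30min at room temperature.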

[8] = molecular target: Acetylcholinesterase (Homo sapiens) (UniProt P22303); experiment: Acetylcholinesterase (AChE) small molecule antagonists: colormetric cell-based qHTS assay (AID 1347395); further: nearly all actives have a fitted effect of over 30% in size; further: potency means the concentration at half of the fitted maximal effect
Outline: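 After overnight attachment at 37 C, SH-SY5Y cells get 30 min compound exposure; detection cocktail (acetylthiocholine, DTNB) then incubates 90 min at 37 C, and absorbance reflects AChE-generated thiocholine.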

[9] = molecular target: Acetylcholinesterase (Homo sapiens) (UniProt P22303); experiment: Acetylcholinesterase (AChE) small molecule antagonists: enzyme-based qHTS assay (AID 1347397); details: Potency: AChE enzyme activity inhibition; outcome: AChE enzyme activity inhibition; further: nearly all actives have a fitted effect of over 55% in size; further: potency means the concentration at half of the fitted maximal effect
Outline: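 Compound or DMSO vehicle was pin-transferred onto recombinant human AChE (50 mU/mL as dispensed) and left 30 min at room temperature. Acetylthiocholine with DTNB then started the reaction, read colorimetrically 10 min later.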

[10] = molecular target: Acetylcholinesterase (Homo sapiens) (UniProt P22303); experiment: Acetylcholinesterase (AChE) small molecule antagonists: fluorescence cell-based qHTS assay (AID 1347398); details: Potency: AChE activity; outcome: AChE activity; further: nearly all actives have a fitted effect of over 50% in size; further: potency means the concentration at half of the fitted maximal effect
Outline: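 Using neuroblastoma SH-SY5Y cells as the enzyme source, test chemicals are preincubated 30 min at 37 C; AChE-driven acetylthiocholine cleavage is then quantified by thiocholine-dependent Thiolite Green fluorescence after 40 min at room temperature.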

[11] = molecular target: Acetylcholinesterase (Homo sapiens) (UniProt P22303); experiment: Acetylcholinesterase (AChE) small molecule antagonists: enzyme-based qHTS assay with human liver microsomes (AID 1347399); details: Potency: qHTS inhibition; outcome: qHTS inhibition; further: nearly all actives have a fitted effect of over 60% in size; further: potency means the concentration at half of the fitted maximal effect
Outline: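 Recombinant human AChE (50 mU/mL in the enzyme mix) and human liver microsomes (0.25 mg/mL final) were preincubated with compound and NADPH (0.25 mg/mL final) for 30 min at 37 C. Acetylthiocholine/DTNB was then added; thiocholine was read colorimetrically after 10 min at room temperature.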

[12] = molecular target: Aromatase (Homo sapiens) (UniProt P11511); experiment: qHTS assay to identify aromatase inhibitors (AID 743083; active means well fitted curve in the direction sought with a large enough effect in the repeat runs; an effect the other way counts as inactive or inconclusive; further: nearly all actives have a fitted effect of over 55% in size; further: potency means the concentration at half of the fitted maximal effect)
[13] = qHTS assay to identify small molecule agonists of H2AX (AID 1224845; active means well fitted activation curve with a large enough effect in the signal ratio in the repeat runs, not every such curve was filed as active; the % refers to the signal ratio; further: potency means the concentration at half of the fitted maximal effect)
Outline: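 Wild-type CHO-K1 cells plated overnight, then exposed 3 hr at 37C to compounds at 15 concentrations (0.76% DMSO). Lysed, then HTRF anti-pH2AX(S139)-cryptate/anti-H2AX-d2 detection after 24 hr at room temperature; emissions 665 and 620 nm.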

[14] = Caspase-3/7 induction in HepG2 cells by small molecules, qHTS assay (AID 1346978; active means well fitted curve in the direction sought with a large enough effect in the repeat runs; an effect the other way counts as inactive or inconclusive; further: nearly all actives have a fitted effect of over 15% in size)
Outline: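 Wild-type HepG2 cells (2,000/well) were settled 5 h at 37 C, 5% CO2, then exposed to compounds in DMSO for 17 h. Caspase-3/7 activity was read by luminescence 30 min after adding Caspase-Glo 3/7 reagent at room temperature.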

[15] = qHTS assay to identify small molecule antagonists of the estrogen related receptor (ERR) signaling pathway - cell viability counter screen (AID 1224818; active means well fitted curve in the direction sought with a large enough effect in the repeat runs; an effect the other way counts as inactive or inconclusive)
Outline: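 Fluorescence from CellTiter-Fluor, read 30 min after reagent addition at 37 C, measured viability of ERR cells exposed to compounds for 17.5 h. Cells had settled 6 h before dosing.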

[16] = qHTS assay to identify small molecule antagonists of the estrogen related receptor (ERR) signaling pathway (AID 1224819; active means well fitted curve in the direction sought with a large enough effect in the repeat runs; an effect the other way counts as inactive or inconclusive;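 further: luminescence from an ERR-driven luciferase reporter measured with One-Glo reagent; nearly all actives have a fitted effect of over 50% in size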)
Outline: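 Luminescence readout (One-Glo, 30 min, RT) of ERR cell line after 18 h compound exposure at 37 C; cells seeded 2,000/well, pre-incubated 6 h, compounds pinned from DMSO stocks.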

[17] = system: estrogen-related receptor alpha (ERRalpha) with PGC-1alpha coactivator, human; experiment: qHTS assay to identify small molecule antagonists of the estrogen related receptor signaling pathway with the pleiotropic PPARgamma coactivator (PGC) (AID 1224821);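 further: lower luminescence signal means antagonism of PGC/ERR signalling; nearly all actives have a fitted effect of over 50% in size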
Outline: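 Screening used NTP's PGC/ERR cells, dosed via pin tool with compound in DMSO alongside positive and negative controls. After 18 h at 37 C, One-Glo reagent sat 30 min at room temperature before luminescence detection.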

[18] = qHTS assay to identify small molecule antagonists of the estrogen related receptor signaling pathway with the pleiotropic PPARgamma coactivator (PGC) cell viability counter screen (AID 1224822; active means well fitted curve in the direction sought with a large enough effect in the repeat runs; an effect the other way counts as inactive or inconclusive)
Outline: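 Fluorescence read-out of CellTiter-Fluor after 30 min at 37 C; PGC/ERR cells, 2,000 per well, had been exposed to DMSO-dissolved compounds for 17.5 h following a 6 h pre-incubation.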

[19] = qHTS assay to identify small molecule agonists of the estrogen related receptor (ERR) signaling pathway (AID 1224820; active means well fitted curve in the direction sought with a large enough effect in the repeat runs; an effect the other way counts as inactive or inconclusive)
Outline: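 Following a 6 h settling period, 2,000 ERR cells per well receive DMSO-dissolved compounds by pin tool and incubate 18 h at 37 C; agonist activity is scored from One-Glo luminescence read 30 min post-addition.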

[20] = qHTS assay to identify small molecule agonists of the estrogen related receptor signaling pathway with the pleiotropic PPARgamma coactivator (PGC) (AID 1224823; active means well fitted curve in the direction sought with a large enough effect in the repeat runs; an effect the other way counts as inactive or inconclusive)
Outline: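 In this quantitative high-throughput screen, an 18 h, 37 C treatment of PGC/ERR cells with compounds in DMSO preceded a One-Glo luminescence read taken after 30 min at room temperature.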
On the % scale 0 is the no-effect control and ±100 the full control effect.

Sequence of Aryl hydrocarbon receptor (Homo sapiens) (P35869 whole entry, looked up): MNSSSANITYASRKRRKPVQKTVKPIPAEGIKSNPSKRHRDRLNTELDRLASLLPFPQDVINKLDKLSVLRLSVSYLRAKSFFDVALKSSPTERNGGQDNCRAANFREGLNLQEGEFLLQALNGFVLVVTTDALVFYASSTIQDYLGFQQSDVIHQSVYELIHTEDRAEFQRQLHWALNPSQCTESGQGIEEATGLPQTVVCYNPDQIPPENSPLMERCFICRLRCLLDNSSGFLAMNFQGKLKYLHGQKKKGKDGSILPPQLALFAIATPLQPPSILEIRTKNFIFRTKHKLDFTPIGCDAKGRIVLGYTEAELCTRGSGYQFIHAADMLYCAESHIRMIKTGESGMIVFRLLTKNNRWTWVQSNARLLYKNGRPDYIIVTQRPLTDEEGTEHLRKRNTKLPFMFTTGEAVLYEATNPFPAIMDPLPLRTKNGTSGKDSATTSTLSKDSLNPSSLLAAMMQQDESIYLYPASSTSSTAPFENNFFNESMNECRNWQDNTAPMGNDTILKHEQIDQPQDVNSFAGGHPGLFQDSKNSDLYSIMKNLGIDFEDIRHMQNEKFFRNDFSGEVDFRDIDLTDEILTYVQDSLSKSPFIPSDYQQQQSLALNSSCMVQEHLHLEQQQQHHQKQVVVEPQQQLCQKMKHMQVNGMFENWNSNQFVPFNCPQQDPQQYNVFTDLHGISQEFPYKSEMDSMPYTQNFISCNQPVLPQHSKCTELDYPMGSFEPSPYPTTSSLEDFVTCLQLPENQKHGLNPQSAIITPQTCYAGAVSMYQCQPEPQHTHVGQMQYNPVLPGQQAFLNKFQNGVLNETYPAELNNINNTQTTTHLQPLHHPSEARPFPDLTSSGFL
Sequence of Acetylcholinesterase (Homo sapiens) (P22303 whole entry, looked up): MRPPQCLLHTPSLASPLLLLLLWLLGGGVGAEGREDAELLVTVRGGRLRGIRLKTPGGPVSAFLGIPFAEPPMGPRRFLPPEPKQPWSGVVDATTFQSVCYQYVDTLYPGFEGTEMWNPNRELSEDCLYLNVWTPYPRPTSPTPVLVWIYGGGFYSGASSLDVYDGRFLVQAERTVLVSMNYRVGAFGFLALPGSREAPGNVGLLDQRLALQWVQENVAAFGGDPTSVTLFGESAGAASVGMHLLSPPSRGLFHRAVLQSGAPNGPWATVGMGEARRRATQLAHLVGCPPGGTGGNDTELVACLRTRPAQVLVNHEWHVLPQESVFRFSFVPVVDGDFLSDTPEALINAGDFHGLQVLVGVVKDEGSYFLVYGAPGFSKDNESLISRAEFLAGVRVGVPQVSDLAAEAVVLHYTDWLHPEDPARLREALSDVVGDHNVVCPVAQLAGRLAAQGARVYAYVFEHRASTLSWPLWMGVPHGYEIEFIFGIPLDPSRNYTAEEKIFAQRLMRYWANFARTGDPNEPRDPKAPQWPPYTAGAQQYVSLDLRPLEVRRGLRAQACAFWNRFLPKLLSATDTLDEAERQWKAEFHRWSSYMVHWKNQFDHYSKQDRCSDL
Sequence of Aromatase (Homo sapiens) (P11511 whole entry, looked up): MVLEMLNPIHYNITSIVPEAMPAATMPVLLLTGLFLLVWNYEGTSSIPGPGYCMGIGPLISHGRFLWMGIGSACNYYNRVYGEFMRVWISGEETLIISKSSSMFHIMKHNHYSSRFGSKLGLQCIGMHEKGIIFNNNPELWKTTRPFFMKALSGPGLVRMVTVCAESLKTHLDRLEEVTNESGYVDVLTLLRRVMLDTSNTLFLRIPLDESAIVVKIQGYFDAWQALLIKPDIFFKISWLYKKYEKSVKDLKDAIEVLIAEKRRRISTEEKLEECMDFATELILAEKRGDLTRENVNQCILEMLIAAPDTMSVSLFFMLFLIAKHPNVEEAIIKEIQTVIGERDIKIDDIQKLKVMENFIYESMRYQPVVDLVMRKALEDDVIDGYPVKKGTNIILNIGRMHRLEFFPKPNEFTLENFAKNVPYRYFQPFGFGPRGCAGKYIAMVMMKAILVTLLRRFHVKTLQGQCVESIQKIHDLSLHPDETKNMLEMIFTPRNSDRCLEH

c1ccc2c(c1)Sc1ccccc1N2CC1CN2CCC1CC2 (centres undefined)
inactive: Potency [1] | activity change, positive = activation [3] -49.8% [at 42.5 µM] | Potency [4] | outcome [5] | outcome [6] | outcome [7] | Potency [8] | Potency [9] | Potency [10] | Potency [11]
active: Potency [2] 29.8 µM

CCc1cccc(CC)c1N
inactive: Potency [12] | Potency [13] | Potency [8] | Potency [9] | Potency [10] | Potency [11]

N#Cc1cc([N+](=O)[O-])ccc1N
inactive: Potency [2] | Potency [13] | activity change, positive = activation [3] -2.3% | Potency [4] | outcome [5] | outcome [6] | Potency [14] | outcome [7] | Potency [8] | Potency [9] | Potency [11]

O=C1OC(=O)c2c(Cl)c(Cl)c(Cl)c(Cl)c21
inactive: Potency [12] | Potency [1] | Potency [2] | activity change, positive = activation [3] -2.98% | Potency [14] | Potency [8] | Potency [9] | Potency [11]

ClC1=C(Cl)C(Cl)(Cl)C(Cl)=C1Cl
inactive: Potency [2] | Potency [14] | Potency [8] | Potency [9] | Potency [10] | Potency [11]

CCC(C)=O
inactive: Potency [12] | Potency [2] | Potency [13] | activity change, positive = activation [3] -6.3% | Potency [8] | Potency [9] | Potency [10] | Potency [11]

COCCOC(=O)c1ccccc1C(=O)OCCOC
inactive: Potency [12] | Potency [1] | Potency [2] | Potency [14] | Potency [8] | Potency [9] | Potency [10] | Potency [11]

CC(c1ccccc1)(c1ccc(O)cc1)c1ccc(O)cc1
inactive: activity change, positive = activation [3] -53.1% | Potency [4] | outcome [5] | outcome [6] | outcome [7] | Potency [8] | Potency [10] | Potency [11]

CC1COC(Cn2cncn2)(c2ccc(Oc3ccc(Cl)cc3)cc2Cl)O1 (centres undefined)
active: Potency [12] 30.6 µM
inactive: Potency [1] | Potency [2] | activity change, positive = activation [3] -64.8% | Potency [4] | outcome [5] | outcome [6] | Potency [14] | outcome [7] | Potency [8] | Potency [9] | Potency [10] | Potency [11]

CC(C)(C)c1cc(C(C)(C)C)c(O)c(C(C)(C)C)c1
inactive: Potency [12] | Potency [1] | Potency [14] | Potency [8] | Potency [9] | Potency [10] | Potency [11]
active: Potency [13] 101 µM

CCCCC(CC)COC(=O)c1ccc(C(=O)OCC(CC)CCCC)cc1 (centres undefined)
inactive: Potency [12] | Potency [1] | Potency [2] | Potency [13] | activity change, positive = activation [3] 0.923% | Potency [8] | Potency [9] | Potency [10] | Potency [11]

Oc1c(I)cc(I)cc1I
inactive: Potency [13] | activity change, positive = activation [3] -24.5% | Potency [4] | outcome [5] | outcome [6] | Potency [14] | outcome [7] | Potency [8] | Potency [9] | Potency [10] | Potency [11]

OC(Cc1ccccc1Cl)(Cn1[nH]cnc1=S)C1(Cl)CC1 (centres undefined)
inactive: Potency [2] | Potency [13] | Potency [4] | outcome [5] | outcome [6] | Potency [14] | outcome [7] | Potency [8] | Potency [9] | Potency [10] | Potency [11]

CCOC(=O)C(O)(c1ccc(Cl)cc1)c1ccc(Cl)cc1
active: Potency [12] 4.37 µM and 30.6 µM | Potency [2] 30.9 µM and 30.6 µM | Potency [13] 90.7 µM and 89.8 µM
inactive: Potency [4] | outcome [5] | outcome [6] | Potency [8] | Potency [9] | Potency [10] | Potency [11]

O=S(=O)(C(Cl)(Cl)Cl)C(Cl)(Cl)Cl
inactive: activity change, positive = activation [3] -70.9% | Potency [4] | outcome [5] | outcome [6] | Potency [14] | outcome [7] | Potency [8] | Potency [9] | Potency [10] | Potency [11]
active: Potency [2] 9.69 µM

O=C(Nc1ccccc1-c1ccc(Cl)cc1)c1cccnc1Cl
inactive: Potency [1] | Potency [2] | Potency [15] | Potency [16] | Potency [17] | Potency [18] | Potency [13] | activity change, positive = activation [3] -31.8% | outcome [5] | outcome [6] | Potency [14] | outcome [7] | Potency [8] | Potency [9] | Potency [10] | Potency [11]
active: Potency [4] 41.2 µM

CCCCC(CC)COC(=O)CCCCC(=O)OCC(CC)CCCC (centres undefined)
inactive: Potency [12] | Potency [1] | Potency [2] | Potency [14] | Potency [8] | Potency [9] | Potency [10] | Potency [11]

CNC(=O)Oc1cc(C)c(SC)c(C)c1
active: Potency [13] 63.5 µM | Potency [8] 3.17 µM | Potency [9] 3.56 µM | Potency [10] 1.59 µM | Potency [11] 22.4 µM
inactive: Potency [4] | outcome [5] | outcome [6] | Potency [14] | outcome [7]

COc1cc(OC)c(OC)cc1C=O
inactive: Potency [15] | Potency [16] | Potency [19] | Potency [17] | Potency [18] | Potency [20] | activity change, positive = activation [3] -39.3% | Potency [4] | outcome [5] | outcome [6] | Potency [14] | outcome [7] | Potency [8] | Potency [9] | Potency [10] | Potency [11]
active: Potency [12] 44.4 µM

Cc1ccc2nc3sc(=O)sc3nc2c1
inactive: activity, negative = inhibition [2] 10.1% [at 19 µM] | activation (H2AX phosphorylation) [13] -0.108% [at 31.6 µM] | cytotoxicity [4] 0.753% [at 15.8 µM] | activity change, negative = inhibition [5] -12.7% [at 19 µM] | activity change [6] 2.66% [at 18.9 µM] | caspase activation [14] 0.305% [at 19 µM] | caspase-3/7 activation [7] -0.994% [at 19 µM] | activity, negative = inhibition [8] -0.0538% [at 23.6 µM] | activity change, negative = inhibition [9] 0% [at 23.6 µM] | activity change, negative = inhibition [10] 1.71% [at 23.8 µM] | activity change, negative = inhibition [11] -0.324% [at 23.6 µM]

Nc1ccc(Cl)cc1[N+](=O)[O-]
inactive: Potency [12] | Potency [2] | Potency [13] | Potency [8] | Potency [9] | Potency [10] | Potency [11]
